Drawing on PubChem BioAssay, this text covers z-score and composite z-score for four compounds.

The structures appear in SMILES notation. Calls of active or inactive are those of the source.

Experiment [1] can be described thus: E. coli DRC41 culture turbidity changes, primary screen, E. coli filamentation inducer project, strain DRC41, OD650, 48 h (AID 1152).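 Note: E. coli MC1000 strain DRC41 lacking acrAB efflux pump and sulA.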 The conditions noted are these: E. coli DRC41 (acrAB sulA), higher = more signal, called active from +8 up or from −8 down.
A short description of experiment [2]: small-molecule binders of probe aLefty1, primary screen, biochemical, small-molecule microarray, 635/667 nm fluorescence (AID 1153).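 Note: score merges spot fluorescence with signal-to-noise ratio from the scanned slide images.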 Conditions: higher = more signal.
The nature of experiment [3]: PSAC antagonists in infected red cells, primary screen, cell-based, P. falciparum Indochina, OD700, 1 h (AID 1154). Conditions: P. falciparum Indochina infected RBC osmotic lysis, higher = more signal, called active from +8 up or from −8 down.
The nature of experiment [4]: PSAC antagonists in infected red cells, primary screen, cell-based, P. falciparum Indochina, OD700, 2 h (AID 1155).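 Note: lysis reports solute entry through the parasite surface anion channel PSAC; channel blockers reduce lysis of infected cells.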 The conditions noted are these: P. falciparum Indochina infected erythrocytes, osmotic lysis OD700; higher = more signal, called active from +8 up or from −8 down.
A short description of experiment [5]: osmotic lysis modulators in infected erythrocytes, primary screen, PSAC antagonist project, cell-based, P. falciparum Indochina, OD700, 3 h (AID 1156). Conditions: higher = more signal, called active from +8 up or from −8 down.
The nature of experiment [6]: PSAC antagonists in infected red cells, primary screen, cell-based, P. falciparum Indochina, OD700, 18 h (AID 1157). The conditions noted are these: P. falciparum Indochina infected erythrocytes, osmotic lysis OD700, 18 h; higher = more signal, called active from +8 up or from −8 down.
Experiment [7] can be described thus: modulators of S6 phosphorylation in cells, primary screen, cell-based, A549, cytoblot, luminescence, serum-stimulated (AID 1158).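 Note: serum-stimulated A549 lung adenocarcinoma cells; signal is phosphorylated S6 detected by cytoblot immunostaining with HRP secondary.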 Conditions: A549 phospho-S6 cytoblot, 5 h, higher = more signal.
Experiment [8] deals with NADPH oxidase 2 (Homo sapiens) (UniProt P04839). The experiment can be described thus: NOX2-dependent H2O2 signal modulators, primary screen, NOX inhibitor project, cell-based, HEK293-NOX2, PMA-stimulated, Amplex Red fluorescence (AID 1159). Note: test concentration not given here. Conditions: 45 min, higher = more signal, called active from +8 up or from −8 down.
For experiment [9], the target named is NADPH oxidase 4 (Homo sapiens) (UniProt Q9NPH5). Description: NOX4-dependent H2O2 signal modulators, primary screen, NOX inhibitor project, cell-based, HEK293-NOX4, tetracycline-induced, Amplex Red fluorescence (AID 1160). Conditions: 45 min, higher = more signal, called active from +8 up or from −8 down.
Experiment [10] has as its target NADPH oxidase 5 (Homo sapiens) (UniProt Q96PH1). Description: NOX5-dependent H2O2 signal modulators, primary screen, NOX inhibitor project, cell-based, HEK293-NOX5, Amplex Red fluorescence (AID 1161). Conditions: HEK293-NOX5, ionomycin, 45 min, higher = more signal.
Experiment [11] can be described thus: A549 cell viability effects, profiling panel, calcein-AM fluorescence, 48 h, basal (AID 1162). Note: test concentration not given here. Conditions: higher = more signal.
A short description of experiment [12]: adipocyte viability effects, profiling panel, cell-based, 3T3-L1 adipocytes, calcein-AM fluorescence, 48 h, basal (AID 1163). Note: test concentration not given here. The conditions noted are these: 3T3-L1 adipocytes viability, higher = more signal.
Experiment [13] can be described thus: HepG2 cell viability effects, profiling panel, calcein-AM fluorescence, 48 h, basal (AID 1164). Note: test concentration not given here. Conditions: higher = more signal.
Experiment [14] in a line: MM1S cell viability effects, profiling panel, calcein-AM fluorescence, 48 h, basal (AID 1165).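 Note: viability of MM1S multiple myeloma cells under basal unstimulated conditions; test concentration not given here.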 Conditions: higher = more signal.
Experiment [15] is described as follows: basal RPMI8226 viability, no added stimulus, profiling panel, cell-based, calcein-AM fluorescence, 48 h, PK04 Diversity Set (AID 1166).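 Note: cells grown under basal conditions without added stimulus; test concentration not given here.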 The conditions noted are these: RPMI8226 myeloma viability, higher = more signal.
The nature of experiment [16]: basal HepG2 mitochondrial membrane potential changes, profiling panel, cell-based, JC-1 fluorescence, 24 h, 100 nL compound (AID 1167). Note: test concentration not given here. Conditions: higher = more signal.
Experiment [17] can be described thus: basal 3T3-L1 adipocyte mitochondrial potential changes, profiling panel, cell-based, JC-1 fluorescence, 3T3-L1 adipocytes, 24 h, 100 nL compound (AID 1168). Note: test concentration not given here. Conditions: JC-1 mitochondrial fluorescence, higher = more signal, called active from +8 up or from −8 down.
Experiment [18] in a line: basal RPMI8226 mitochondrial membrane potential changes, profiling panel, cell-based, JC-1 fluorescence, 24 h, 100 nL compound (AID 1169). Note: test concentration not given here. Conditions: RPMI8226 myeloma, JC-1 mitochondrial potential fluorescence, higher = more signal.
Experiment [19] is described as follows: basal MM1S mitochondrial membrane potential changes, profiling panel, cell-based, JC-1 fluorescence, 24 h, 100 nL compound (AID 1170). Note: test concentration not given here. The conditions noted are these: higher = more signal.
Experiment [20] is described as follows: A549 lung cancer cell viability effects, profiling panel, resazurin fluorescence, 24 h, PK04 Diversity Set (AID 1171). Note: test concentration not given here. The conditions noted are these: higher = more signal, called active from +8 up or from −8 down. (In general: The colour change of resazurin is a common sign of viable cells or microbes.)

Chain of NADPH oxidase 5 (Homo sapiens) (Q96PH1 whole entry, looked up): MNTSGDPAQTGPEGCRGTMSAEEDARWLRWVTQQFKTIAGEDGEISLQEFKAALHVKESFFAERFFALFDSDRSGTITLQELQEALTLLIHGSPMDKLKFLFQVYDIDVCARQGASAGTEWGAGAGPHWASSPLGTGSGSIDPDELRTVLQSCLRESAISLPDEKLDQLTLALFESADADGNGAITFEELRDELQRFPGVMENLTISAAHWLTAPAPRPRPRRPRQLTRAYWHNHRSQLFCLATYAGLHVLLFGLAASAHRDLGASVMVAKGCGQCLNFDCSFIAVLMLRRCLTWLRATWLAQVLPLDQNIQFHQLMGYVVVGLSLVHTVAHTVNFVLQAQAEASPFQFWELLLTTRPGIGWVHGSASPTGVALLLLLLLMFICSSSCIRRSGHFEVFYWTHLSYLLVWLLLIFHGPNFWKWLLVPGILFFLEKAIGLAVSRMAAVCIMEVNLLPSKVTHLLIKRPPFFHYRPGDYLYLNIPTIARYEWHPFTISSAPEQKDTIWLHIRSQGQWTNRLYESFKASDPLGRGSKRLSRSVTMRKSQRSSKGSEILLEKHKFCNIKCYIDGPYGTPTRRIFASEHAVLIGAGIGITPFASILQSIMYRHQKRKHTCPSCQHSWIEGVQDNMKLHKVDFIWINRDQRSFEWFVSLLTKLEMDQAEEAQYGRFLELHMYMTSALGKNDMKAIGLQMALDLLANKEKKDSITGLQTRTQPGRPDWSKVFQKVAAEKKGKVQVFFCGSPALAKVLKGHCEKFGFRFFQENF
Chain of NADPH oxidase 4 (Homo sapiens) (Q9NPH5 whole entry, looked up): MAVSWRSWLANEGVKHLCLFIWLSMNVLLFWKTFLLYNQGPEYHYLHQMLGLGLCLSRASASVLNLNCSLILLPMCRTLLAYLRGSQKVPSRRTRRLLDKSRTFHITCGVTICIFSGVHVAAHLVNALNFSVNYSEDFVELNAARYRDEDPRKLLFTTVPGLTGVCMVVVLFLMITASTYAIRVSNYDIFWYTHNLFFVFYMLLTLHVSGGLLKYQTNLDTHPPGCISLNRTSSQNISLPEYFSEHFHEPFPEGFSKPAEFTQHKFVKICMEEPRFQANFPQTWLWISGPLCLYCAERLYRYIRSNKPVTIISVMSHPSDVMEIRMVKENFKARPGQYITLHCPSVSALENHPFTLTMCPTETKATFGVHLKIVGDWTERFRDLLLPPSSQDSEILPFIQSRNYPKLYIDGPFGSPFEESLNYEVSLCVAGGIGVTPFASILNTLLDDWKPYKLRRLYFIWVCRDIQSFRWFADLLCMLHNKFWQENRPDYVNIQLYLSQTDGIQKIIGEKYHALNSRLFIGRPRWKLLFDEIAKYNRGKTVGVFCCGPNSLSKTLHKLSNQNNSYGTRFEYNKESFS
Chain of NADPH oxidase 2 (Homo sapiens) (P04839 whole entry, looked up): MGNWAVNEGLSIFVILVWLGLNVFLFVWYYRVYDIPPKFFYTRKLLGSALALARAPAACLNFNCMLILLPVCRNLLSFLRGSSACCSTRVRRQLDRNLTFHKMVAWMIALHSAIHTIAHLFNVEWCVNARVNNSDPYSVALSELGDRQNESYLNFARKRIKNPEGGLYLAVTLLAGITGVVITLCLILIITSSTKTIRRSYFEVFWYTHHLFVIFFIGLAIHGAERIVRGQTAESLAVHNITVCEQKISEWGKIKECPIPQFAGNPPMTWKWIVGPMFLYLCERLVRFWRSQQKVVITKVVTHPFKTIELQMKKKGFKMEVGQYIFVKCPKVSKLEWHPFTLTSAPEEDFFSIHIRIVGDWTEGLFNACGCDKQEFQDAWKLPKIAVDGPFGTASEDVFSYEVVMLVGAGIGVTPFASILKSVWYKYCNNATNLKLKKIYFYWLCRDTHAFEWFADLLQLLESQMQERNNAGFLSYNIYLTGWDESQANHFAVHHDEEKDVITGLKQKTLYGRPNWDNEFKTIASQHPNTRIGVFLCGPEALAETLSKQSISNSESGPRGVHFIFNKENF

With `CC(C)C(CO)N1C(=O)[C@@H]2[C@H]3C(=O)OCC=C[C@H]3OC23C=CCN(c2ccc4ccccc4c2)C(=O)[C@@H]13` (stereo not given in full), the z-score in experiment [1] is -0.165 (inactive); in experiment [3] it was 0.244 (inactive); in [4], 0.884 (inactive); in experiment [5], 0.686 (inactive); in experiment [6] it was 0.6 (inactive); in experiment [7], -0.575. In addition, the z-score is 0.902 (inactive) in experiment [8]; 0.357 (inactive) in [9]; 1.74 in experiment [10]; -0.339 in experiment [11]; 0.126 in experiment [12]; 0.21 in experiment [13]. Besides, the z-score in experiment [14] is 0.88; in [15], -1.02; in [16], -0.124; in experiment [17], 0.106 (inactive); in experiment [18], -0.651; in experiment [19] it was 1.1. In addition, the z-score in [20] is 0.156 (inactive). The same compound had a composite z-score in experiment [2] of -0.147.

`O=C(NCc1ccccc1)[C@@H]1c2ccccc2C(=O)N(C2CCCCC2)[C@H]1c1ccc(CO)cc1`: the z-score in [1] is -0.246 (inactive); in [3], 2.67 (inactive); in experiment [4] it was 0.0744 (inactive); in [5], 0.473 (inactive); in [6] it was 0.475 (inactive); in [7], -0.127. Further, the z-score in experiment [8] is -0.245 (inactive); in experiment [9], 0.684 (inactive); in experiment [10], 0.725; in experiment [11], 1.53; in experiment [12], -0.116; in [13], 1.54. Besides, the z-score in experiment [14] was 0.499; in [15] it was -0.0572; in experiment [16], 2.46; in [17] it was 0.401 (inactive); in [18], 0.739; in [19], -0.531. Further, the z-score in experiment [20] was -0.222 (inactive). In experiment [2], the composite z-score is -0.458.

For the compound `O=C(CS)NCCCCCCNC(=O)[C@H]1C[C@H]2C(=O)N3CCC[C@H]3C(=O)N2[C@H]1c1ccc(O)cc1`, the z-score in [1] was -0.827 (inactive); in [3] it was 3.99 (inactive); in [4], 0.776 (inactive); in [5], -1.85 (inactive); in experiment [6], 0.179 (inactive); in experiment [7], -0.126. Moreover, the z-score in experiment [8] was 1.05 (inactive); in experiment [9], 0.241 (inactive); in [10], 0.247; in experiment [11], -0.683; in experiment [12], 0.646; in experiment [13], 0.0725. Moreover, the z-score was -0.213 in experiment [14]; 1.07 in [15]; -1.12 in [16]; -0.0423 (inactive) in experiment [17]; -0.0782 in [18]; -0.419 in experiment [19]. The z-score in experiment [20] is 0.985 (inactive). In experiment [2], this compound registered a composite z-score of 0.157.

Turning to `CN1C(=O)C2C=CC(C(O)c3ccc(Br)cc3)N(Nc3ccccc3)C2C1=O` (stereo not given), the z-score is -0.506 (inactive) in experiment [1]; 0.884 (inactive) in experiment [3]; 0.708 (inactive) in experiment [4]; 0.302 (inactive) in experiment [5]; 0.826 (inactive) in [6]; -0.595 in experiment [7]. For the same compound, the z-score in experiment [8] is -0.592 (inactive); in experiment [9], -4.5 (inactive); in experiment [10] it was -2.23; in [11] it was 0.622; in experiment [12], -0.384; in experiment [13] it was 1.17. Further, the z-score in experiment [14] was -0.0257; in experiment [15], -0.119; in experiment [16], -3.16; in experiment [17] it was -1 (inactive); in experiment [18], 0.0774; in [19] it was -0.425. In [20], the z-score is -0.443 (inactive). The compound further came in with a composite z-score in experiment [2] of 0.106.
